TSHR antagonist – antagonists of human thyroid stimulating hormone receptor. 330,000 tested, 0.2% active. AID 504810. TSHR-expressing cells, TSH-stimulated cAMP HTRF, 2 h; active compounds read low. activity change, negative = inhibition, % at 11.5 µM. P16473;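 active = activity change below a set negative limit, meaning inhibition stronger than a set level, cut at about -70% in these data; inconclusive = activity change between two set negative limits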
Target sequence (P16473 whole entry, looked up): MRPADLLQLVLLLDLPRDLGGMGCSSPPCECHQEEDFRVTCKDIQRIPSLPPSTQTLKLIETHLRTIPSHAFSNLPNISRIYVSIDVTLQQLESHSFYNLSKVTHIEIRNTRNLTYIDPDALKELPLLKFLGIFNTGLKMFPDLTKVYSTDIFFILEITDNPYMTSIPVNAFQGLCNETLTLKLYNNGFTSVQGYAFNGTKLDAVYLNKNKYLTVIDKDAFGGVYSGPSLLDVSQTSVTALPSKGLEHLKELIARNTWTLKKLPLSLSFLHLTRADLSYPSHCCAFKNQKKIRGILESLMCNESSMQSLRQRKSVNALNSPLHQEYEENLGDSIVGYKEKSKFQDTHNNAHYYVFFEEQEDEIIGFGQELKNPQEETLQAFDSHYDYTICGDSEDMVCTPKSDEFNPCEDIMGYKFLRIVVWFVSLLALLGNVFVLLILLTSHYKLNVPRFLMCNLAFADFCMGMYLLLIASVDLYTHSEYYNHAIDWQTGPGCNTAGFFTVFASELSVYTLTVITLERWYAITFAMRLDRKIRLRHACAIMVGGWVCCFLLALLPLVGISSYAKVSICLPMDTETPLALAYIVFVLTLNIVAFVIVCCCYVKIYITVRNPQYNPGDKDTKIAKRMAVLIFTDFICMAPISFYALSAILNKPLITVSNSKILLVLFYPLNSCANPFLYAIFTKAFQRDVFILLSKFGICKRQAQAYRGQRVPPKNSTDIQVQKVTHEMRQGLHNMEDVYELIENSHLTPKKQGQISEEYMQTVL
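Freshly harvested TSHR cells receive pin-tooled compound, then EC80 TSH at 4nM final. After 2 hours at 37 deg C, antibody in lysis buffer and cAMP-d2 are added; 30 minutes at ambient temperature precede the HTRF read.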
Coupling enz – coupling enzyme interference in Giardia aldolase counter-screen. AID 2472. coupling enzyme system counterscreen, AmpLite Red fluorescence. activity change, negative = inhibition, % at 58.2 µM, hits read low. 290,000 tested, 0.67% active; in the data active = activity change below about -30%
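Fluorescence at 525 nm excitation and 598 nm emission measured inhibition of the coupled detection system without aldolase. Compounds (at 57.5 uM final) were preincubated 10 min at room temperature with coupling enzyme reagent before a 20 min substrate/AmpLite Red step.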
ELG1 DNA repair – inhibitors of ELG1-dependent DNA repair in HEK293T cells | HEK293T ELG1-luciferase reporter, luminescence, 16 h; DNA damage induced by 5-fluorouridine | Potency, µM (highest dose often 46.1 µM), for inactives: at the highest dose activity change, negative = inhibition, most hits filed as inhibitors | 330,000 tested, 2.3% active | AID 504467; also: potency is read from the fitted curve at half-maximal effect; nearly all actives have a fitted effect of over 55% in size
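Step one: seed 2,000 cells per well. Step two: pin-transfer compound or DMSO alongside 5-fluorouridine. Step three: incubate 16 hr, 37 °C, 5% CO2. Step four: add ONE-Glo, wait 30 min, read luminescence.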
RORgamma inh – blocks mouse ROR gamma transcriptional activity. 310,000 tested, 5.4% active. P51450. Potency, µM (titrated, usually from 53.6 µM), without a hit: at the highest dose activity change, negative = inhibition, usual class: inhibitors. Drosophila S2 Gal4-RORgamma UAS-luciferase reporter, 20 h; also: potency is read from the fitted curve at half-maximal effect; nearly all actives have a fitted effect of over 60% in size
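Drosophila Schneider cells stably carrying a metallothionein-driven Gal4 DBD–ROR gamma fusion and a UAS-Photinus luciferase reporter were exposed to compound for 1 hr, then induced with copper sulfate (700 uM final) for 20 hr at ambient temperature before luminescence reading.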
Gal4-VP16 FLuc – counter-screen for ROR gamma inhibitors: Gal4-VP16 reporter. Potency, µM (highest dose often 53.6 µM), for inactives: at the highest dose activity, negative = inhibition, actives largely listed as inhibitors. Drosophila S2 Gal4-VP16 UAS-luciferase, luminescence, 20 h. 310,000 tested, 3.5% active;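 also: Gal4-VP16 expression switched on by copper sulfate through the metallothionein promoter; potency is read from the fitted curve at half-maximal effect; nearly all actives have a fitted effect of over 50% in size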
* hit, by the source's call; ? = inconclusive; · = no result given; ! = not confirmed by another sample; [ ] = another dose, or the depositor's remark. Rows were chosen to be rich in hits. Some 8% of all compounds tested hit in one or more screens of this group. Unless noted, calls follow the shape of the dose curve; as a rule, active = well fitted curve in the direction sought with a large enough effect; inconclusive = small, poorly fitted or top-dose-only effect, or another doubt; inactive = no such curve, though single readings can be large; an effect the other way counts as inactive or inconclusive. % is scaled to controls: 0 for no effect and ±100 for the full control effect.

SMILES	TSHR antagonist	Coupling enz	ELG1 DNA repair	RORgamma inh	Gal4-VP16 FLuc
Fc1cccc(NC(=S)NCCc2ccccc2)c1	0	-1	18%	3.2µM*	?
CC(=O)N(C)c1ccc(C(O)(C(F)(F)F)C(F)(F)F)cc1	-1	2	4%	13µM*	-12%
Cc1ccc(/C=C2\SC(=S)N(CCCC(=O)Nc3cc(C)on3)C2=O)cc1	19	2	26%	0.79µM*	?
O=C1CN(C(=S)NC(=O)c2ccc(-c3ccccc3)cc2)CCN1	-2	-1	?	1.8µM*	10µM*
O=C(C[C@H]1C/C=C\C[C@H](Cc2ccc(F)cc2)C(=O)O[C@@H](c2ccccc2)CNC1=O)N[C@H](CO)Cc1ccccc1	4	·	?	·	·
CC(=O)OCC(=O)[C@@]1(OC(C)=O)[C@H](C)C[C@H]2[C@@H]3C[C@H](F)C4=CC(=O)C=C[C@@]4(C)[C@]3(F)[C@H](O)C[C@@]21C	·	0	·	-16%[16.9 µM]	-11%[17 µM]
CN(C)CCNC(=S)NC1CCCCC1	8	-3	5%	-13%	1%
O=C(Nc1ccncc1)c1ccc2c(c1)C(=O)N(C1CCCCC1)C2=O	-41	1	-12%	?	11µM*
CCOC(=O)c1nn(-c2ccccc2)c(C(=O)OCC)c1N	9	3	3%	1.3µM*	2%
COC(=O)c1[nH]c2ccc(C)cc2c1NC(=O)CN1CCN(C(=O)c2ccccc2)CC1	-8	1	21µM*	-3%	-4%
CC(C)Cn1c(SCC(=O)N2CCOCC2)nc2ccccc2c1=O	-6	·	-2%	·	·
O=C(Nc1ccccc1Cc1ccccc1)c1ccccc1NS(=O)(=O)c1ccc(Cl)s1	?	5	?	?	13µM*
O=C(Nc1ccc2nc(-c3cccs3)[nH]c2c1)c1cccs1	-2	-4	?	-2%	-7%
CCn1c(=O)n(-c2ccc(Cl)cc2)c(=O)c2c3c(sc21)COC(C)(C)C3	-1	1	-21%	12%	1%
CCCCn1c(N)c(N(CCC(C)C)C(=O)C2=NN(c3cc(C)ccc3C)C(=O)CC2)c(=O)[nH]c1=O	4	·	12%	·	·
CCN(CC(=O)NCc1ccc(F)cc1)C(=O)c1ccc(COc2ccccc2)cc1	8	1	?	10%	-2%
COc1ccc(-c2noc(CCC(=O)N3CCN(c4ccc(Cl)cc4)CC3)n2)cc1	-13	·	0%	·	·
CN1C(=O)C(Cl)(Cl)C(=O)c2ccccc21	4	-75*	?	11µM*	?
C[C@H](CO)N1C[C@H](C)[C@@H](CN(C)C(=O)Nc2ccccc2)Oc2ccc(NC(=O)Nc3ccc(C(F)(F)F)cc3)cc2C1=O	-8	·	8%	·	·
COc1ccc(N(CC(=O)NC2CCCCC2)C(=O)c2ccc(C)s2)c(OC)c1	-2	-1	-9%	4%	-3%
COC(=O)CCC(=O)OC1(C)C(=O)C=C2C=C(C3CC3)N(Cc3ccc(OC)cc3)C=C2C1=O (stereo unspecified)	-3	-45*!	15%	14%	7%
Cn1cc(S(=O)(=O)N2CCc3ccccc32)cc1C(=O)NC(C)(C)C	-13	-3	?	-6%	5µM*
COc1ccccc1CNc1nc(-c2ccccc2OC)nc2ccccc12	·	2	·	?	?
O=C(O)CNC(=O)c1ccccc1I	·	0	·	-1%	-2%
COc1ccc(-c2n[nH]c(=S)n2-c2ccccc2C)cc1	-5	5	-2%	5.6µM*	6.3µM*
SMILES	TSHR antagonist	Coupling enz	ELG1 DNA repair	RORgamma inh	Gal4-VP16 FLuc
CCOC(=O)c1ncn2c1[C@@H]1CCNC1C(=O)c1cc(OC)ccc1-2 (stereo partly specified)	-3	·	7%	·	·
C=CCNC(=S)Nc1ccc(C)c(S(=O)(=O)N2CCCCC2)c1	-11	-1	-14%	11µM*	-1%
COc1cc(C(=O)NC(=S)Nc2ccc(Cl)cn2)cc(OC)c1OC	-7	1	-1%	5µM*	11µM*
CC1CC(C)CN(C(=O)COC(=O)Cc2ccc(Br)cc2)C1 (stereo unspecified)	-11	0	12%	24%	2%
COc1ccc(-c2nc(CSCC(=O)NC3CC3)c(C)o2)cc1OC	-6	2	2%	-16%	-2%
C/C(=N\Nc1ccc(Cl)c(C(=O)O)c1)c1ccccn1	-2	-5	?	?	22%
Clc1ccc(/C=N/NC(=Nc2ccccc2)c2ccccn2)c(Cl)c1	-2	0	?	13µM*	?
O=C(Oc1cccc2cccnc12)c1ccc2c(c1)OCCO2	-2	-20	10µM*	1.6µM*	2µM*
Cc1nc(N/N=C/c2ccccn2)sc1C	-12	-2	?	0.11µM*	0.5µM*
CC(C)n1c(/C=C/c2ccccc2)nc2ccccc21	-5	-4	?	13µM*	16µM*
Fc1ccccc1NC(=S)NNc1ncc(C(F)(F)F)cc1Cl	2	0	?	?	16µM*
Cc1nc2ccccc2c(=O)n1/N=C/c1cc(Br)ccc1O	2	-3	?	13µM*	?
COc1ccc(-n2c(COc3ccc(C)cc3)nnc2SCC(N)=O)cc1	6	-4	-5%	11µM*	-9%
S=C(Nc1cccnc1)NC1CCCCCCC1	5	1	5%	?	22µM*
O=C1CN(C(=S)Nc2ccccc2Cl)CCN1	17	-4	-4%	-15%	10%
CCOP(=O)(Cc1ccc(C(C)(C)CC(C)=O)o1)OCC	-82*	7	3%	11%	1%
Oc1cccc2ccc(/C=C/c3c(F)cccc3Cl)nc12	-2	-2	?	3.2µM*	?
CC(C)CC1NC(=O)N(CC(=O)N2c3ccccc3NC(=O)C2(C)C)C1=O (stereo unspecified)	10	0	-12%	-13%	5%
O=C(COc1ccccc1)Nc1cc(NC(=O)COc2ccccc2)cc(C(=O)O)c1	1	5	-1%	-9%	1%
CC(C)N1C(=O)C(=O)N(CC(=O)N2c3ccccc3NC(=O)CC2C)C1=O (stereo unspecified)	1	·	-1%	·	·
O=C(Nc1ccc(N2CCOCC2)c(Cl)c1)c1ccc2c(c1)OCCO2	10	4	?	0.79µM*	?
O=C(NC(=S)Nc1ccc(Cl)cn1)C12CC3CC(CC(C3)C1)C2	5	1	?	6.3µM*	4µM*
COc1cccc(/C=N/NC(=O)C(C)n2nc(C)c([N+](=O)[O-])c2C)c1O (stereo unspecified)	10	1	17%	0.18µM*	0.04µM*
CCN(C(=O)c1ccncc1)c1c(N)n(Cc2ccccc2)c(=O)[nH]c1=O	8	·	0%	·	·
COc1ccc(-c2nc3c(c4nnc(SC(C)C(=O)Nc5ccc(C)cc5)n24)COC(C)(C)C3)cc1 (stereo unspecified)	1	2	21µM*	24%	-2%

Screening results: PubChem, National Center for Advancing Translational Sciences (NCATS)
